# Bst PK mod: modulators of Bacillus stearothermophilus pyruvate kinase; AID 361; 51,000 tested, 1.2% active; purified pyruvate kinase, luminescence ATP production; ribose 5-phosphate activator present at AC10; Potency, µM; in the data active means potency below about 11 µM; inconclusive means mostly about 12 µM to 25 µM;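 the screen sought inhibitors and activators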;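 further: scaled between full activation by ribose 5 phosphate and full inhibition by luteolin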
# Luciferase inh: inhibitors of firefly luciferase; 72,000 tested, 2.2% active; purified firefly luciferase, luminescence, 8 min; Potency, µM (top dose mostly 57.1 µM), inactives show top-dose activity change, negative = inhibition, actives largely listed as inhibitors; AID 411; P08659; active means well fitted inhibition curve with a large enough effect; inconclusive means small, poorly fitted or top-dose-only effect; further: nearly all actives have a fitted effect of over 40% in size
# Target sequence (P08659 whole entry, looked up): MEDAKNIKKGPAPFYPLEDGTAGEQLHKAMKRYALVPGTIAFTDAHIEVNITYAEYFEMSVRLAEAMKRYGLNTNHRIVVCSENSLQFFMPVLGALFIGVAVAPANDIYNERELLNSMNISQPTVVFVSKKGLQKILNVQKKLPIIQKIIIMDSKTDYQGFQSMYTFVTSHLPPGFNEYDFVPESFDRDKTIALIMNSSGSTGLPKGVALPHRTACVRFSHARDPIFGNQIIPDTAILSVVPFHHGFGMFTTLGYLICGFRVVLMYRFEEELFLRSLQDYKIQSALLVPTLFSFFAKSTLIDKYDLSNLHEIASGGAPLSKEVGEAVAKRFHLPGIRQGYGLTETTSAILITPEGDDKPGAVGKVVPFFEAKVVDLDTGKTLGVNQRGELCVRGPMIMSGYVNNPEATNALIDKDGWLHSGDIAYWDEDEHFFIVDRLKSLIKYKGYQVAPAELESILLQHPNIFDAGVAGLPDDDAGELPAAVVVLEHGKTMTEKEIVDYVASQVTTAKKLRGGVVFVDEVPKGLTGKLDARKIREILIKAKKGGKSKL
#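 Luminescence read-out after 8 min at room temperature; enzyme reaction used luciferin plus 10 uM ATP (linear range) in imidazole buffer pH 7.2 with KCl, MgCl2, Tween 20 and BSA. Each sample was run as a titration.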
# An asterisk follows results filed as active; i = inactive; u = inconclusive; x = not tested or not shown; [ ] = dose if it differs, or a comment. Sampled rows, rich in hits. Any-hit rate of the full collection: about 2.5%. Unless noted, on the % scale 0 is the no-effect control and ±100 the full control effect; potency means the concentration at half of the fitted maximal effect.
SMILES,Bst PK mod,Luciferase inh
N#CC(C#N)=c1ccc2c(c1)N1C3=C(CCCC3)CC3CCCCC31N=2 (centres undefined),x,-1%
O=C(NCc1ccc(F)cc1)c1cc2ccccn2n1,x,-7%
CN(c1nnc(N)s1)C1CCCCC1,x,-23%
COc1cc(C(=O)Nc2ccc3c(c2)OCCO3)c(-n2cnnn2)cc1OC,>57,3%
COc1ccc(C(CNC(=O)COc2ccccc2C#N)N2CCOCC2)cc1 (centres undefined),>57,1%
Cc1occc1C(=O)Nc1cc(C(C)(C)C)on1,x,16µM*
Cc1nc2ccccc2c2nc3ccccc3n12,x,-1%
CCN(CC)c1ccc2cc(C(=O)Nc3cccnc3N3CCOCC3)c(=O)oc2c1,>57,0%
CCN(CC)c1ccc(NC(=O)c2ccccc2F)cc1,i,16µM*
CNC(=O)CCc1nc(-c2ccc(C(C)(C)C)cc2)no1,u,13µM*
Cn1c(=O)c2c(nc(NCCCO)n2Cc2cccc(C(F)(F)F)c2)n(C)c1=O,>26,3%[25.5 µM]
Clc1ccc(-c2cn3c(n2)CCC3)cc1,u,13µM*
COc1ccc(NC(=O)Nc2ccc3nccnc3c2)cc1,x,6.3µM*
COc1ccccc1Nc1nnc(SCC(=O)N2CCCC2=O)s1,x,20µM*
O=c1nc(-c2ccccc2)c2cc(Cl)ccc2[nH]1,x,0%
COc1ccc(C(=O)Nc2ccc3c(c2)nc2n3CCSC2)cc1,u,13µM*
COc1cc(C(c2sc3ncnn3c2O)N2CCN(c3ccccc3F)CC2)cc(OC)c1OC (centres undefined),x,1%
O=C(c1ccc(-c2cccc(C(F)(F)F)c2)o1)N1CCOCC1,>57,-3%
N#Cc1nc(-c2ccc(OCc3ccccc3)cc2)oc1NCc1ccco1,x,-4%
CC(C)(C)NC(=O)C(c1ccccc1)N(C(=O)c1csnn1)C1CC1 (centres undefined),>57,0%
COc1ccc(-c2noc(CCC(=O)Nc3cc(OC)ccc3OC)n2)cc1,>57,-12%
O=C(Nc1ccccc1)N(O)c1ccc(Cl)cc1,u,13µM*
COC(=O)N1CCC2(CCCN(c3cccc(-c4ccccc4)c3)C2)CC1,x,1%[11.4 µM]
CCOC(=O)CCn1c(CC(=O)OCC)nc2ccccc21,>57,1%
COc1ccccc1Cc1noc(C(C)(C)NC(=O)c2ccccc2)n1,>57,1%
SMILES,Bst PK mod,Luciferase inh
N#Cc1nc(-c2ccc(OCc3ccccc3)cc2)oc1N1CCOCC1,2*,6%
Nc1c(C(=O)OCC2CCCO2)c2nc3ccccc3nc2n1C1CCCCC1 (centres undefined),8.9*,-2%
Cc1ccc(N2C(=O)c3ccc(N)cc3C2=O)cc1,x,16µM*
COc1ccc(-c2ccc(=O)[nH]n2)cc1,>11,2%
COC(=O)c1ccc(NC(=O)CSc2nnc(C)n2-c2ccccc2)cc1,>57,-1%
COc1ccccc1-c1noc(-c2ccco2)n1,x,20µM*
Cc1ccc(-c2nn(CC(=O)NCCN3CCOCC3)c(=O)c3ccccc23)cc1,>57,1%
CN(C)S(=O)(=O)c1ccc(N2CCN(S(=O)(=O)c3ccc(F)cc3)CC2)c(Cl)c1,6.1*,2%
CCCCOc1[nH]c2nc(-c3ccco3)n(Cc3ccco3)c(=N)c2c1C#N,11*,2%
COc1cc(C(c2nnnn2C(C)(C)C)N2CCN(C)CC2)cc(OC)c1OC (centres undefined),>57,1%
CCCC(=O)Nc1cccc(-c2nc3cc(C)c(C)cc3o2)c1,x,7.9µM*
O=S(=O)(Nc1cccc(C(F)(F)F)c1)c1cccnc1,>57,1%
CC12CN3CC(C)(CN(C1)C3c1ccc(Br)cc1O)C2 (centres undefined),>26,2%[25.5 µM]
COc1ccc(-n2nc3ccccc3n2)cc1,x,-11%
Cn1c(=O)c2c(nc(OC/C=C/c3ccccc3)n2C)n(C)c1=O,>57,1%
O=C(COC(=O)c1cccnc1)Nc1cccc(Cl)c1,>57,-3%
Cc1occc1-c1nnc(SCc2nnc(-c3ccc(Cl)cc3)o2)n1C,4.5*,-2%
Cc1occc1C(=O)Nc1ccc2ccccc2c1,x,20µM*
O=c1c2ccccc2cnn1-c1nc2ccccc2s1,0.16*,0.16µM*
CCCCn1c(-c2ccccc2)nnc1-c1ccccc1,>57,0%
CCOc1ccc(N2Cc3ncccc3C2=O)cc1,11*,-29%
CCN(CC)c1ccc2cc(NC(=O)CCC(=O)O)c(=O)oc2c1,i,16µM*
COc1ccc(C=NCCC2(O)CC(C)N(C)CC2C)cc1 (centres undefined),>26,2%[25.5 µM]
CCOC(=O)C1CCN(C(=O)CSCCSCC(=O)N2CCC(C(=O)OCC)CC2)CC1,>57,2%
Cc1ccc(C(=O)Oc2ccc3c(c2)ncn3C)cc1,u,16µM*
SMILES,Bst PK mod,Luciferase inh
CCCn1c(SCc2ccccn2)nc2c1c(=O)n(C)c(=O)n2C,>57,2%
COc1ccc2c(c1)c(C(O)CN1CCC3(CC1)OCCO3)c(C)n2C (centres undefined),>57,-3%
O=C(Nc1ccc(Cl)cc1)N(Cc1cccs1)Cc1cccs1,x,1%
CCOC(=O)CNC(=O)c1cnn2cccnc12,>57,-1%
CS(=O)(=O)Nc1cccc(-c2cc(NCc3cccs3)ncn2)c1,x,-1%[2.29 µM]
COc1cc(O)c(C(=O)/C=C\c2ccc3c(c2)OCO3)c(OC)c1,x,-23%[11.4 µM]
CCc1ccc(S(=O)(=O)NCc2csc(-c3cccnc3)n2)s1,x,1%
Cc1ccc(S(=O)(=O)c2nc(-c3cccs3)oc2SCC(N)=O)cc1,9.1*,3%
Cc1ccc(C23CC4CC(CC(NC(=O)N5CCN(C)CC5)(C4)C2)C3)cc1,>57,-1%
Cc1ccc2oc(-c3cccc(NC(=O)C4CCCO4)c3)nc2c1 (centres undefined),i,20µM*
O=c1c2ccccc2ncn1Cc1nc2ccccc2s1,i,-37%
CCOc1ccc(C(=O)Nc2ccc(Cl)cn2)cc1Cl,x,25µM*
Cn1c(=O)[nH]c(=O)c2c1nc(N1CCOCC1)n2CC(O)COc1ccccc1 (centres undefined),>57,1%
CC(C)NCC[C@@H](O)c1cc2ccccc2o1,x,3%[11.4 µM]
O=C(CSc1nnnn1C1CCCCC1)NCc1cccc(C(=O)O)c1,>57,-9%
CCOC(=O)C(C)(C)Oc1ccc(Cl)cc1,x,1%
COc1ccc(C(=O)Nc2ccccc2C(N)=O)cc1,i,13µM*
Cc1c(Cl)c(S(N)(=O)=O)cc(S(N)(=O)=O)c1NC(=O)c1ccc(Cl)cc1,x,3%[11.4 µM]
O=S(=O)(Nc1ccc2c(c1)OCO2)c1cccs1,>57,-2%
CCOc1cc(-c2nc(-c3ccc(OC)cc3)no2)cc(OCC)c1OCC,x,1%
Oc1c(/C=N/c2ncn[nH]2)ccc2ccccc12,x,-1%
CC(C)Sc1nnc([C@H](C)NC(=O)OC(C)(C)C)o1,>57,-2%
Brc1ccc2nc(CSc3ncn[nH]3)cn2c1,>57,25µM*
O=C(Oc1ccc2c(c1)OCO2)c1ccc(F)cc1Cl,x,13µM*
C[C@]12CCC3c4ccc(O)cc4CCC3[C@@H]1CCC2=O (some centres undefined),x,5%[25.5 µM]
Cc1cccn2cc(-c3ccccc3)nc12,u,10µM*
CC(C)C(=O)Nc1ccc2c(c1)nc1n2CCSC1,>57,-7%
c1ccc(CCc2ccccc2-c2nc(-c3ccccn3)no2)cc1,x,1%
Cc1c(NC(=O)CSc2nc3ccccc3[nH]2)c(=O)n(-c2ccccc2)n1C,x,0%
